The values that follow come from PubChem BioAssay (Tox21).

Inconclusive results are not listed. Values without a mark were called inactive. Calls of active or inactive are those of the source. The call rests on the fitted dose curve.
On the % scale 0 is the no-effect control and ±100 the full control effect; potency means the concentration at half of the fitted maximal effect.

This assay can be described thus: p53 small molecule agonists, cell-based qHTS assay with human liver microsomes (AID 1963577).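 On activation: p53 response element beta-lactamase reporter cells with liver microsomes plus NADPH.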 Particulars: HCT-116 p53RE-bla with human liver microsomes, ratio, 16 h; series mostly up to 66 µM; activation: at the top concentration. An excerpt: National Center for Advancing Translational Sciences [NCATS]
Division of Preclinical Innovation [DPI]
U.S. Environmental Protection Agency [EPA]
National Institutes of Environmental Health Sciences [NIEHS]
National Toxicology Program [NTP]
U.S. Food and Drug Administration [FDA]
p53, a tumor suppressor protein, is activated following cellular insult, including DNA damage and other cellular stresses. The activation of p53 regulates cell fate by inducing DNA repair, cell cycle arrest, apoptosis, or cellular senescence. The activation of p53, therefore, is a good indicator of DNA damage and other cellular stresses. […] The activation of the reporter gene under culture conditions can be detected by fluorescence intensity.
Tox21 Assay Protocol Summary:
The p53RE-bla cells were dispensed at 4,000cells/3ul/well in 1536-well black-clear bottom plates. After the assay plates were incubated at 37 C, 5% CO2 incubator for 5 hours, 23 nL of compounds dissolved in DMSO, positive controls or DMSO only was transferred to the assay plate. Following compound addition, 3 uL of human liver microsomes (XenoTech, Kansas City, KS) at final concentration of 0.5 mg/mL and 1uL of Beta-Nicotinamide adenine dinucleotide 2-phosphate (NADPH) at final concentration of 0.5 mg/mL were transferred to the assay plate. The plates were incubated at 37 C for 16 hours. 1 uL of LiveBLAzer detection mixture was added to each well and the plates were incubated at room temperature in the dark for 2 h.
In general terms: In qHTS, concentration-response curves come from the screen itself.
On to `CCc1cccc(C)c1N(C(=O)CCl)C(C)COC` (stereo not given), for which the Potency result was “inactive”.
On the same count and under the same terms, then `CC(C)(O)C#N`, with “inactive”; and `ClC(Cl)(Cl)Br`, with “inactive”.
For `Nc1ccc2ccccc2c1`, the Potency entry was “inactive”.
The same measure, in the same setting: then `Clc1ccc(Cl)cc1`, with “inactive”.
With `CCCBr`, the “activation” value was 2.76%.
In the case of `C[C@H]1CCCC(=O)CCC/C=C/c2cc(O)cc(O)c2C(=O)O1`, the Potency entry is “inactive”.
Turning to `CCOP(=S)(OCC)Oc1nc(Cl)c(Cl)cc1Cl`, the “activation” value is 0.207%.
As for `O=C(O)C(F)(F)C(F)(F)C(F)(F)C(F)(F)C(F)(F)C(F)(F)F`, the “activation” value was -4.71%.
Take `CCCC[N+]1(C)CCCC1`: the Potency result is “inactive”.
On to `CNC(C)(C)Cc1ccccc1`, for which the “activation” value was 5.64% [at 30.3 µM].
On the same count and under the same terms, then `CCC(C)n1c(=O)[nH]c(C)c(Br)c1=O` (stereo not given), with 2.66%.
Regarding `Nc1ncc([N+](=O)[O-])s1`, the “activation” value was 11.5%.
Still for that read-out and setting: then `O=C(NCc1cccnc1)Nc1ccc([N+](=O)[O-])cc1`, with -4.76%; and `CCOP(=O)(CN(CCO)CCO)OCC`, with 8.2%.
In the case of `CC(C#N)CCC#N` (stereo not given), the Potency result was “inactive”.
`O=c1c2ccccc2c(=O)c2c1cc(Cl)c1[nH]c3c([nH]c12)c(Cl)cc1c(=O)c2ccccc2c(=O)c13`: the “activation” value was -0.561%.
Take `C=C1CC[C@@]2(O)[C@H]3Cc4ccc(O)c5c4[C@@]2(CCN3CC2CC2)[C@H]1O5`: the “activation” value is 0.43% [at 30.3 µM].
As to `CCOP(=S)(OCC)O/N=C(\C#N)c1ccccc1`, the Potency was 2.57 µM (active).
Turning to `CC(C)NC(=O)N1CC(=O)N(c2cc(Cl)cc(Cl)c2)C1=O`, the “activation” value is -4.63%.
In the case of `ClCCOCOCCCl`, the “activation” value was -0.77%.
Turning to `[P]#[In]`, the “activation” value is -1.17%.
With `O=NN1CCCC1`, the Potency entry was “inactive”.
Same read-out and setting: then `FC(F)(F)c1ccc(Cl)cc1`, with “inactive”.
Consider `C(CCOCC1CO1)COCC1CO1` (stereo not given), for which the “activation” value was 8.7%.
For `C=C(C)C(=O)OCC1CO1` (stereo not given), the Potency entry was “inactive”.
Take `OCCCl`: the “activation” value was 0.382%.
Turning to `N#Cc1ccccc1Cl`, the “activation” value is -0.316%.
Turning to `CN(C)C(=O)C(c1ccccc1)c1ccccc1`, the Potency entry was “inactive”.
Take `Cn1c(N)nc2c3cccnc3ccc21`: the “activation” value was -2.06%.
On to `CCOP(=S)(OCC)OP(=S)(OCC)OCC`, for which the Potency was 18.2 µM (active).
The same measure, in the same setting: then `COC(=O)c1sccc1S(=O)(=O)NC(=O)Nc1nc(C)nc(OC)n1`, with “inactive”; and `CC(Br)C(=O)O` (stereo not given), with “inactive”.
Still for that read-out and setting: then `CC(C)N1C(=O)c2ccccc2NS1(=O)=O`, with “inactive”.
Take `CN1CCC(N(Cc2ccccc2)c2ccccc2)CC1`: the “activation” value is -2.27% [at 30.3 µM].
The same measure, in the same setting: then `CCCC(=O)Cl`, with 0.0332%.
Regarding `CC(C)CON=O`, the Potency entry is “inactive”.
In the case of `Nc1c(Br)cc([N+](=O)[O-])cc1[N+](=O)[O-]`, the “activation” value was -4.19%.
On to `O=C(O)CC(O)(CC(=O)O)C(=O)O`, for which the Potency entry was “inactive”.
The same measure, in the same setting: the value for `CCC(=O)C(CC(C)N(C)C)(c1ccccc1)c1ccccc1` (stereo not given) was “inactive”.
